Assay results published in PubChem BioAssay.
“And” between values parts separate entries of the source, which are not always exact repeats. Identical values can stand only once. For some of these results: Potency and affinity values are given separately. The source made the active and inactive calls.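 How the source made its calls, unless noted: active means thallium flux through the channel raised or lowered by more than 3 SD from vehicle-only wells, actives on both sides; inactive means the rest.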

Experiments:
[1] = P. berghei load reduction in hepatocytes – cell-based, HepG2, luciferase luminescence, HepG2 viability, primary screen (AID 624349; in the data active means parasite load remaining mostly below about 12%, no sharp cut-off; inactive means mostly above about 10%;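 further: 100% = mean of DMSO negative control wells on the same plate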); conditions: P. berghei liver stage in HepG2, luciferase luminescence, concentration not given here; parasite load remaining: stronger effect = lower value; viability: measured here: HepG2 viability without parasites
[2] = signal quenchers or enhancers, Cy5 substrate/SSB – biochemical, NIH Clinical Collection, E. coli SSB, artefact control for HCV NS3 helicase inhibitor project (AID 743268; call rule not given here); conditions: Cy5-oligo bound E. coli SSB, fluorescence interference
[3] = system: Hepatitis C virus NS3 helicase; experiment: blockers of NS3h binding to DNA – biochemical, fluorescence polarization, NIH Clinical Collection, primary screen (AID 743270; call rule not given here); conditions: NS3 helicase binding to Cy5-dT15 DNA, stronger effect = higher value, concentration not given here
[4] = target: Single-stranded DNA-binding protein (Escherichia coli (strain K12)) (UniProt P0AGE0); experiment: SSB-ssDNA binding inhibitors – biochemical, fluorescence polarization, NIH Clinical Collection, counter-screen for HCV NS3 helicase inhibitor project (AID 743271; in the data active means inhibition above about 28%); conditions: E. coli SSB-DNA binding, stronger effect = higher value, concentration not given here
[5] = compounds distorting NS3 helicase fluorescence signal – biochemical, NIH Clinical Collection, artefact control for HCV NS3 helicase inhibitor project (AID 743272; call rule not given here;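 further: HCV NS3 helicase with a Cy5 labelled single stranded DNA probe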); conditions: fluorescence interference counterscreen, HCV NS3 helicase assay; stronger effect = lower value
[6] = system: Neuropilin-2 / VEGF-C interaction (human); experiment: small molecules blocking Neuropilin-2/VEGF-C interaction – biochemical, microplate binding format, z-score (AID 743281; call rule not given here); conditions: microplate NRP2/VEGF-C binding assay; stronger effect = lower value
[7] = system: F380Y; experiment: BK channel mutant inhibitors and activators – cell-based, U2OS BacMam, thallium flux, beta subunits, selectivity assay, profiling panel (AID 1259406); conditions: U2OS BacMam BK variants, at 30 µM;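 further: initial slope of Thallos dye fluorescence rise after thallium is added; log ratio against the mean of 0.3% DMSO vehicle wells on the same plate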
[8] = system: F380Y/beta1; experiment: as above; conditions: U2OS BacMam BK variants, at 30 µM
[9] = system: F380Y/beta2Delta; experiment: as above; conditions: U2OS BacMam BK variants, at 30 µM
[10] = system: F380Y/beta4; experiment: as above; conditions: U2OS BacMam BK variants, at 30 µM
[11] = target: Calcium-activated potassium channel subunit alpha-1 (Homo sapiens) + Leucine-rich repeat-containing protein 26 (Homo sapiens) (UniProt Q12791+Q2I0M4); experiment: as above; conditions: U2OS BacMam BK variants, F380Y/Slo1WT/gamma1, at 30 µM
Sequence of Calcium-activated potassium channel subunit alpha-1 (Homo sapiens) + Leucine-rich repeat-containing protein 26 (Homo sapiens) (Q2I0M4 whole entry, looked up, one chain of several): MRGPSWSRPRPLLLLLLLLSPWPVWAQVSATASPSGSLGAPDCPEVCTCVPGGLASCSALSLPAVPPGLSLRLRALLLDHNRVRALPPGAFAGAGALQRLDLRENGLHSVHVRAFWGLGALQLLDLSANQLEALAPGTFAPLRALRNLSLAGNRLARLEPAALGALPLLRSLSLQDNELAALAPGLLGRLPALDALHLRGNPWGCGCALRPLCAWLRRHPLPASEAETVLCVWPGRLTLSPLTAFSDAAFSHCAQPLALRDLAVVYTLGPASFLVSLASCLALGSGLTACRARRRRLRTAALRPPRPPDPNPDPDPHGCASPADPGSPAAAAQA

[12] = system: R275C; experiment: as above; conditions: U2OS BacMam BK variants, at 30 µM
[13] = system: R275C/beta1; experiment: as above; conditions: U2OS BacMam BK variants, at 30 µM
[14] = system: R275C/beta2Delta; experiment: as above; conditions: U2OS BacMam BK variants, at 30 µM
[15] = system: R275C/beta4; experiment: as above; conditions: U2OS BacMam BK variants, at 30 µM
[16] = system: R275C/Slo1WT/beta2; experiment: as above; conditions: U2OS BacMam BK variants, at 30 µM
[17] = modulation of C. elegans fzo-1 (AID 1259413; call rule not given here;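 further: fzo-1 mutant C. elegans worms in liquid wells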); conditions: C. elegans fzo-1 modulator screen, mean read-out; stronger effect = higher value
[18] = system: Aerobactin synthetase IucA (Klebsiella pneumoniae); experiment: inhibition of K. pneumoniae IucA enzyme – biochemical, Tocris library, absorbance (AID 1345561; call rule not given here;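 further: 100% = enzyme without compound and 0% = no enzyme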); conditions: purified IucA enzyme assay, absorbance (OD) read-out; stronger effect = lower value;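 tested at 8 µM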
[19] = viability loss with induced miR-34 in A549 – imaging, A549 dox-inducible miR-34, nuclei and caspase counts, primary screen (AID 1347080;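 active means compounds whose cell count with miR-34 switched on is under 0.7 times the count with it off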); conditions: A549 miR-34 inducible, Hoechst nuclei count, 48 h
[20] = galactose survival enhancers in mitochondrial complex I cybrids – cell-based, galactose medium, ATP luminescence, primary screen (AID 1645843;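 active means z-score of at least 1.8 in each of two replicates, scored against plate mean and spread of sample wells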;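 further: positive z means more ATP and so rescue of galactose-driven cybrid death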); conditions: complex I mutant cybrid cells, 72 h, stronger effect = higher value
[21] = blockers of polyQ-driven CASP3 activation – cell-based (AID 1583); conditions: polyglutamine-induced caspase-3 activation, cell assay; stronger effect = higher value;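 tested at 10 µM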
[22] = yeast 75Q aggregation reduction – 75Q-TubU reporter (AID 1593); conditions: Yeast 75Q polyglutamine aggregation reporter
[23] = restoration of touch response, mutant HTT neurons – whole organism, C. elegans mechanosensory neurons, N-terminal huntingtin (AID 1599); conditions: C. elegans polyQ-huntingtin mechanosensory neurons, stronger effect = higher value
[24] = blockers of cytochrome c efflux from mitochondria – biochemical, purified mitochondria (AID 1603); conditions: stronger effect = lower value;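 further: mouse liver mitochondria challenged with calcium chloride; signal normalized to the plate average as 100%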
[25] = polyglutamine aggregate formation blockers (AID 1604); conditions: polyglutamine-induced protein aggregation inhibition assay; stronger effect = higher value; tested at 2.5 µM
[26] = glutamate transport activators, MN-1 cells, MN-1 cell line (AID 1612); conditions: MN-1 motor neuron cells, stronger effect = higher value;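 further: tested at 1 µM final; 0% = mean of DMSO vehicle wells on each plate; positive means more glutamate uptake than control and negative means less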
[27] = GFP-Q80 aggregate reduction, neuronal-like cells, cell-based, NGF-treated PC12, GFPQ80 (AID 1614); conditions: PC12 NGF-treated GFP-polyQ80 inclusion reduction;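 further: lower means fewer inclusions and 0 means no inclusions at all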
[28] = 75Q-TubH aggregate inhibition, S. cerevisiae, yeast (AID 1616); conditions: S. cerevisiae 75Q-TubH polyglutamine aggregation suppression; stronger effect = higher value
[29] = measured here: relative caspase fold change +Dox/-Dox
[30] = measured here: total cells with miR-34 induction, stronger effect = lower value
[31] = measured here: total cells without miR-34 induction

CN1CC[C@@H](c2ccc(F)cc2)[C@H](COc2ccc3c(c2)OCO3)C1
inactive: parasite load remaining [1] 84.5% | fluorescence ratio [2] 1.01 | inhibition [3] 2.77% | inhibition [4] 0.67% | fluorescence ratio [5] 0.93 | z-score [6] -0.473 | log fold change Tl+ flux [7] 0.106 | log fold change Tl+ flux [8] 0.0692 | log fold change Tl+ flux [9] 0.045 | log fold change Tl+ flux [11] -0.0237 | log fold change Tl+ flux [12] -0.0665 | log fold change Tl+ flux [14] 0.0265 | log fold change Tl+ flux [16] -0.033
65.3%: viability [1]
active: log fold change Tl+ flux [10] 0.102 | log fold change Tl+ flux [13] 0.146 | log fold change Tl+ flux [15] 0.0863

CCCCC/C=C\C/C=C\C/C=C\C/C=C\CCCC(=O)Nc1ccc(O)cc1
inactive: parasite load remaining [1] 94.1% | fluorescence ratio [2] 0.87 | inhibition [3] 0.4% | inhibition [4] 4.52% | fluorescence ratio [5] 0.88 | z-score [6] 0.572 | mean signal [17] 245 | remaining activity [18] 113% | fold change ([19]; stronger effect = lower value) 1.04 and 0.798 | z-score [20] -0.695
0.71 and 1.12: fold change [19, 29]
87.5%: viability [1]
5430 and 5550: cell count [19, 30]
5220 and 6950: cell count [19, 31]

CN1C(=O)CN=C(c2ccccc2)c2cc(Cl)ccc21
-26.8%: glutamate uptake change [26]
0.95: score [22]
inactive: parasite load remaining [1] 122% | fluorescence ratio [2] 1.03 | inhibition [3] -1.98% | inhibition [4] 0.67% | fluorescence ratio [5] 1.02 | z-score [6] -0.636 | mean signal [17] 240 | fold change ([19]; stronger effect = lower value) 0.967 | z-score [20] 1.09 | log fold change Tl+ flux [7] 0.00227 | log fold change Tl+ flux [8] -0.0264 | log fold change Tl+ flux [9] 0.0204 | log fold change Tl+ flux [10] 0.0209 | log fold change Tl+ flux [11] -0.0437 | log fold change Tl+ flux [12] -0.0487 | log fold change Tl+ flux [13] -0.07 | log fold change Tl+ flux [14] -0.0058 | log fold change Tl+ flux [15] 0.0195 | log fold change Tl+ flux [16] 0.0176
0.718: aggregation suppression score [28]
2: inclusion score [27]
1.74: fold change [19, 29]
26.5%: inhibition of aggregation [25]
0.67: rescue above control [23]
-7.18%: inhibition [21]
81.8%: viability [1]
0.88: cytochrome c release ratio [24]
9270: cell count [19, 30]
9590: cell count [19, 31]

CN1CC[C@]2(c3cccc(O)c3)Cc3nc4ccccc4cc3C[C@H]2C1
65.5%: viability [1]
inactive: parasite load remaining [1] 54.3% | fluorescence ratio [2] 0.96 | inhibition [3] -8.08% | inhibition [4] -1.97% | fluorescence ratio [5] 0.98 | z-score [6] -0.954 | mean signal [17] 226

NC(=NCc1ccc(Cl)cc1)SCCCc1cnc[nH]1
0.654 and 0.836: fold change [19, 29]
8670 and 7970: cell count [19, 30]
63.6%: viability [1]
9480 and 8280: cell count [19, 31]
inactive: parasite load remaining [1] 42% | fluorescence ratio [2] 0.97 | inhibition [3] -2.84% | inhibition [4] 0.39% | fluorescence ratio [5] 0.97 | z-score [6] -0.336 | mean signal [17] 232 | remaining activity [18] 102% | fold change ([19]; stronger effect = lower value) 0.914 | fold change ([19]; stronger effect = lower value, cell number ratio, induced over uninduced) 0.963 | z-score [20] -1.21 and 0.08

c1ccc(Cn2ccnc2)cc1
8900: cell count [19, 30]
0.727: fold change [19, 29]
7170: cell count [19, 31]
67.7%: viability [1]
inactive: parasite load remaining [1] 66.3% | fluorescence ratio [2] 0.9 | inhibition [3] -1.09% | inhibition [4] 1.97% | fluorescence ratio [5] 0.88 | z-score [6] 0.238 | mean signal [17] 248 | fold change ([19]; stronger effect = lower value) 1.24 | z-score [20] 0.075 | log fold change Tl+ flux [7] 0.0263 | log fold change Tl+ flux [8] -0.0465 | log fold change Tl+ flux [9] -0.0252 | log fold change Tl+ flux [10] -0.0022 | log fold change Tl+ flux [11] -0.0094 | log fold change Tl+ flux [12] -0.0227 | log fold change Tl+ flux [13] -0.0133 | log fold change Tl+ flux [14] -0.00773 | log fold change Tl+ flux [15] -0.0192 | log fold change Tl+ flux [16] -0.0321

c1cncc(C2CCCN2)c1 (configuration not stated)
9590: cell count [19, 30]
10500: cell count [19, 31]
2.18: fold change [19, 29]
inactive: parasite load remaining [1] 96.8% | fluorescence ratio [2] 1.01 | inhibition [3] -1.98% | inhibition [4] -1.64% | fluorescence ratio [5] 0.95 | z-score [6] -0.685 | mean signal [17] 296 | fold change ([19]; stronger effect = lower value) 0.916 | z-score [20] 0.385
74.2%: viability [1]

CC12CCC(=O)C=C1CCC1C2CCC2(C)C(O)CCC12 (configuration not stated)
9970: cell count [19, 30]
inactive: parasite load remaining [1] 38.7% | fluorescence ratio [2] 0.97 | inhibition [3] -3.18% | inhibition [4] -3.53% | fluorescence ratio [5] 1.01 | fold change ([19]; stronger effect = lower value) 0.96 | z-score [20] -0.235 | log fold change Tl+ flux [7] 0.0199 | log fold change Tl+ flux [8] 0.0232 | log fold change Tl+ flux [9] 0.032 | log fold change Tl+ flux [10] -0.0491 | log fold change Tl+ flux [11] -0.042 | log fold change Tl+ flux [12] 0.011 | log fold change Tl+ flux [13] 0.00563 | log fold change Tl+ flux [14] 0.059 | log fold change Tl+ flux [15] -0.00525 | log fold change Tl+ flux [16] -0.0485
10400: cell count [19, 31]
100%: viability [1]
2.43: fold change [19, 29]
